The record followed here is PubChem BioAssay.

“And” between values parts separate entries of the source, which are not always exact repeats. Equal values may be shown once. Results filed as inconclusive are left out. For some assays here: Results with a measured potency or affinity are listed apart. The source made the active and inactive calls. Unless noted, how the calls were made is not given here.

Test [1] can be described thus: kinase inhibitors against Plasmodium liver-stage infection, cell-based, known kinase inhibitor set, luminescence, hepatoma host viability (AID 624392).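 Further: infected cells incubated roughly two days before readout.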 The following applies: Plasmodium liver stage in hepatoma cells, luciferase luminescence, concentration not given here; liver cell % of control: measured here: host liver cell viability; parasite % of control: stronger effect = lower value.

A short description of test [2]: sensitizers of A549 cells to miR-34 induction, primary screen, imaging, A549 dox-inducible miR-34, nuclei and caspase counts (AID 1347080;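 active means compounds whose cell count with miR-34 switched on is under 0.7 times the count with it off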). Conditions: A549 miR-34 inducible, Hoechst nuclei count, 48 h.
The nature of test [3]: survival rescue of mitochondrial mutant cells in low glucose, primary screen, MELAS cybrids, Rieske KO mouse fibroblasts, CellTiter-Glo (AID 1508586;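 active means mean z-score across replicates of 1.96 or higher in either the MELAS or the Rieske mutant cell line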;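 further: z relative to plate mean and SD of compound and empty wells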).
Test [4] can be described thus: liver-stage malaria parasite growth inhibition, primary screen, cell-based, HepG2, luciferase luminescence, HepG2 viability (AID 624349; in the data active means parasite load remaining mostly below about 12%, no sharp cut-off; inactive means mostly above about 10%;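 further: 100% = mean of DMSO negative control wells on the same plate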). Conditions: P. berghei liver stage in HepG2, luciferase luminescence, concentration not given here; parasite load remaining: stronger effect = lower value; viability: measured here: HepG2 viability without parasites.
Test [5] addresses ATP-dependent translocase ABCB1 (Homo sapiens) (UniProt P08183). The experiment in a line: MDR1 (ABCB1) efflux transporter inhibition, cell-based (AID 377; in the data active means fluorescence slope change above about 50%). The following applies: MDR1-expressing cells, fluorescent substrate accumulation slope; stronger effect = higher value; concentration not given here.
The nature of test [6]: polyglutamine-triggered caspase-3 activation inhibitors, cell-based (AID 1583). Conditions: polyglutamine-induced caspase-3 activation, cell assay; stronger effect = higher value;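 tested at 10 µM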.
Test [7] in a line: suppressors of polyQ aggregation in yeast, 75Q-TubU reporter (AID 1593). The following applies: Yeast 75Q polyglutamine aggregation reporter.
Test [8] is described as follows: rescue of polyQ-huntingtin neuronal dysfunction in worms, whole organism, C. elegans mechanosensory neurons, N-terminal huntingtin (AID 1599). Conditions: touch response, stronger effect = higher value.
A short description of test [9]: inhibitors of mitochondrial cytochrome c release, biochemical, purified mitochondria (AID 1603).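 Further: mouse liver mitochondria challenged with calcium chloride; signal normalized to the plate average as 100%.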 The following applies: stronger effect = lower value.
Test [10] is described as follows: inhibitors of polyQ protein aggregation (AID 1604). The following applies: polyglutamine-induced protein aggregation inhibition assay; stronger effect = higher value; tested at 2.5 µM.
Test [11] is described as follows: enhancers of glutamate uptake in motor neurons, MN-1 cell line (AID 1612).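 Further: tested at 1 µM final; 0% = mean of DMSO vehicle wells on each plate; positive means more glutamate uptake than control and negative means less.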 The following applies: MN-1 motor neuron cells, stronger effect = higher value.
Test [12] can be described thus: reducers of polyQ inclusions in PC12 cells, cell-based, NGF-treated PC12, GFPQ80 (AID 1614).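 Further: lower means fewer inclusions and 0 means no inclusions at all.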 Conditions: PC12 NGF-treated GFP-polyQ80 inclusion reduction.
Test [13] in a line: suppressors of polyglutamine aggregation in yeast, 75Q-TubH (AID 1616). The following applies: S. cerevisiae 75Q-TubH polyglutamine aggregation suppression; stronger effect = higher value.
The target in test [14] is NAD(+) hydrolase SARM1 (Homo sapiens) (UniProt Q6SZW1). Nature of the test: SARM1 TIR NADase inhibitors, cell lysate, NAD-Glo luminescence (AID 1508614;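 active means compound whose remaining NAD level is above about 45 nM, limit read from the data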). The following applies: SAM-TIR HEK293T lysate NADase, at 1 µM, stronger effect = higher value.
Where [15] appears, read: stronger effect = lower value, cell number ratio, induced over uninduced.
[16] abbreviates: measured here: relative caspase fold change +Dox/-Dox.
Setting [17] is: measured here: total cells with miR-34 induction, stronger effect = lower value.
The mark [18] stands for this setting: measured here: total cells without miR-34 induction.
Setting [19] is: MELAS cybrid survival, CellTiter-Glo 48 h, stronger effect = higher value.
Setting [20] is: Rieske KO mouse fibroblast survival, CellTiter-Glo 72 h.

Chain of NAD(+) hydrolase SARM1 (Homo sapiens) (Q6SZW1 whole entry, looked up): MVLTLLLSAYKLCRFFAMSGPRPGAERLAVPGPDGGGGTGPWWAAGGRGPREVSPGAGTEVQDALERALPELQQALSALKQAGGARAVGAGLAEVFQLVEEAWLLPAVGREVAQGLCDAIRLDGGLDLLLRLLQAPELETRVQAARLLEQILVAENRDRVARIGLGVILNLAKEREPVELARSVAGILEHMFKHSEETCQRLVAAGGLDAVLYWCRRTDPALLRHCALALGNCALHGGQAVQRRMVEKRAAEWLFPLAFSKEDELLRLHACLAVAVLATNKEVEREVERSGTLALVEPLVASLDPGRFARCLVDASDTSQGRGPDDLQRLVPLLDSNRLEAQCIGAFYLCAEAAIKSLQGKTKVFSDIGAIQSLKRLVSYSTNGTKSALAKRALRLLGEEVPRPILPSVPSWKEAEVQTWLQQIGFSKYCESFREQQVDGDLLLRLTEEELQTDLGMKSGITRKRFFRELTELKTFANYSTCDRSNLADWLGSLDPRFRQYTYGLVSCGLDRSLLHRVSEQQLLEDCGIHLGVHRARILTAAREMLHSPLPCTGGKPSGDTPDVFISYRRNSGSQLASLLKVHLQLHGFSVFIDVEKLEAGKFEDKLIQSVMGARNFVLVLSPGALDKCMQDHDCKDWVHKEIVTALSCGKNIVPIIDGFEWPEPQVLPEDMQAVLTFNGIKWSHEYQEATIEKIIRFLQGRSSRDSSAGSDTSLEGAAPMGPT
Chain of ATP-dependent translocase ABCB1 (Homo sapiens) (P08183 whole entry, looked up): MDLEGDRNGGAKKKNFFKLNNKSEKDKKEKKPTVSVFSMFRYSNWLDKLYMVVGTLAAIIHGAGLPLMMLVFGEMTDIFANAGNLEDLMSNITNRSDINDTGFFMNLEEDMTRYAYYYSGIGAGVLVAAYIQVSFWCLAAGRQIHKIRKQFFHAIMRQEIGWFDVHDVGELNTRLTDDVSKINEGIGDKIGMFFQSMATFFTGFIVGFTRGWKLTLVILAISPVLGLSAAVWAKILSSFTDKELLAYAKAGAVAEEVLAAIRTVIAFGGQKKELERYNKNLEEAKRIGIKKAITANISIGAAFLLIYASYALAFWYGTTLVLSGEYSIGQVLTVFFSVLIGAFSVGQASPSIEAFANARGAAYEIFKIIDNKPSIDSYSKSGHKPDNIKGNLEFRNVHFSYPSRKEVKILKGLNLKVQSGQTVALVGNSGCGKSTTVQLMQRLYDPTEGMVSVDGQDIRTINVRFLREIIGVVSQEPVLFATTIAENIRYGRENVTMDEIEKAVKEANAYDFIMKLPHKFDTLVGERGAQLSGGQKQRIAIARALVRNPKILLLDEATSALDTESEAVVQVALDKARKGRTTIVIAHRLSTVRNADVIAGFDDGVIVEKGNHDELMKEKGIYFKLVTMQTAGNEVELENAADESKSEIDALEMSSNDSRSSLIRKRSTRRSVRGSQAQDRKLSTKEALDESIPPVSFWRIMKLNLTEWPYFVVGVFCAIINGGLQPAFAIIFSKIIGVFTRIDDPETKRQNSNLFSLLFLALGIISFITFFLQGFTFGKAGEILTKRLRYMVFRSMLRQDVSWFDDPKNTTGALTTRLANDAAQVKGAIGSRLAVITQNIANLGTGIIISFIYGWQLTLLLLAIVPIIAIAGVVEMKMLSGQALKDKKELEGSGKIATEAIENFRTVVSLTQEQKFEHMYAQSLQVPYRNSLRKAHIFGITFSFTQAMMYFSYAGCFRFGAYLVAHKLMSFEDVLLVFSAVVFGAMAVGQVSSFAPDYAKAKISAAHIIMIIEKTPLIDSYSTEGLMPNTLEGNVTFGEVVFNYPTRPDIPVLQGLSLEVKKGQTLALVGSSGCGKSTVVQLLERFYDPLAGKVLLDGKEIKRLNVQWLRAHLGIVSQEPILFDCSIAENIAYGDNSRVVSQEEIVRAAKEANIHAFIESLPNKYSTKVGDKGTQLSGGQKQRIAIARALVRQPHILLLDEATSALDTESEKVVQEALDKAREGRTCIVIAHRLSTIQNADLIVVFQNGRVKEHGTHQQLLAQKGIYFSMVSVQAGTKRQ

On to `Cc1ccccc1-n1c(Cn2nc(-c3cccc(O)c3)c3c(N)ncnc32)nc2cccc(C)c2c1=O`, for which the liver cell % of control in test [1] was 93.6% and 86.4% and 105%. Also, the parasite % of control in test [1] is 34.6% (inactive) and 44.4% (inactive) and 71.3% (inactive). The fold change in test [2] (setting [15]) is 0.979 (inactive); in test [2] (setting [16]) it was 0.801. The cell count in test [2] (setting [17]) was determined as 7710; in test [2] (setting [18]) it was 7880. In addition, the z-score is -0.245 (inactive) in [3] (setting [19]) and -0.436 in [3] (setting [20]).
Turning to `CN[C@@H]1C(O[C@H]2O[C@H](CO)[C@@H](N)[C@H](O)[C@H]2O)O[C@H]2C[C@@H](N)[C@@H](O[C@H]3[C@H](O)[C@@H](O)[C@H](N)C[C@@H]3N)OC2[C@@H]1O` (stereo partly drawn), in test [4], the parasite load remaining was 95.7% (inactive). Besides, in [4], the viability is 72.5%. Moreover, the results for the fold change in test [2] (setting [15]) and in test [2] (setting [16]) were 1.02 (inactive) and 0.823, respectively. The cell count in test [2] (setting [17]) amounted to 9080; in test [2] (setting [18]), 8920. Besides, the z-score in test [3] (setting [19]) was 0.718 (inactive); in test [3] (setting [20]), -0.268.
For the molecule `CC[C@]12CCCN3CCc4c(n(c5ccccc45)[C@](O)(C(=O)OC)C1)[C@@H]32`, in [5], the fluorescence slope change is 15.4% (inactive). In [6], this molecule had an inhibition of 18.7%. In test [7], this molecule returned a score of 1.6. The molecule further displayed a rescue above control in test [8] of 4.14. Moreover, the cytochrome c release ratio in test [9] turned out to be 1.05. This molecule also came in with an inhibition of aggregation in [10] of 27%. For the same molecule, the glutamate uptake change in test [11] is -2.93%. In addition, in test [12], the inclusion score was determined as 2.5. In test [13], this molecule registered an aggregation suppression score of 1.32. For the same molecule, in test [4], the parasite load remaining was 112% (inactive) and 81.9% (inactive) and 58.4% (inactive). The viability in [4] is 102% and 72.1% and 74.9%. Moreover, the fold change in test [2] (setting [15]) was 0.786 (inactive); in test [2] (setting [16]), 1.26. Also, the cell count in test [2] (setting [17]) amounted to 7940; in test [2] (setting [18]), 10100.
Turning to `Cc1[nH]c(C=C2C(=O)Nc3ccccc32)c(C)c1CCC(=O)O`, the liver cell % of control in test [1] is 515% and 322% and 191%. For the same molecule, the parasite % of control in test [1] was 51% (inactive) and 49.5% (inactive) and 54.8% (inactive). Besides, the figures for the fold change in test [2] (setting [15]) and in test [2] (setting [16]) were 0.955 (inactive) and 0.799, respectively. Also, the cell count in [2] (setting [17]) came to 7040; in [2] (setting [18]), 7360. Further, the values for the z-score in test [3] (setting [19]) and in test [3] (setting [20]) were -0.288 (inactive) and 0.507, respectively.
As for `O=C(c1cccnc1)N1CCOCC1`, the fold change in [2] (setting [15]) is 0.924 (inactive); in test [2] (setting [16]), 0.837. Moreover, the cell count was 7970 in test [2] (setting [17]) and 8630 in [2] (setting [18]). Also, the remaining NAD in test [14] is 10 nM (inactive).
In the case of `COc1cc(N)c(Cl)cc1C(=O)N[C@H]1CCN(CCCOc2ccc(F)cc2)C[C@H]1OC`, in test [4], the parasite load remaining is 43.8% (inactive). The viability in test [4] is 91.1%. For the same molecule, the figures for the fold change in [2] (setting [15]) and in test [2] (setting [16]) were 0.886 (inactive) and 2.08, respectively. Moreover, the cell count turned out to be 7400 in [2] (setting [17]) and 8350 in test [2] (setting [18]). The results for the z-score in test [3] (setting [19]) and in test [3] (setting [20]) were -0.0533 (inactive) and 0.31, respectively.
Consider `CC(C)CCN1c2nc(Nc3cc(F)c(O)c(F)c3)ncc2N(C)C(=O)C1C` (stereo not drawn), for which the liver cell % of control in [1] is 87.7% and 90.4% and 106%. In addition, the parasite % of control in test [1] was 35.4% (inactive) and 66.2% (inactive) and 39.4% (inactive). Moreover, the fold change in test [2] (setting [15]) was 1.05 (inactive); in test [2] (setting [16]), 0.299. Also, the cell count in test [2] (setting [17]) is 2560; in test [2] (setting [18]), 2450. The results for the z-score in test [3] (setting [19]) and in [3] (setting [20]) were 0.0608 (inactive) and -0.296, respectively.
`COC(C(=O)N1Cc2[nH]nc(NC(=O)c3ccc(N4CCN(C)CC4)cc3)c2C1)c1ccccc1` (stereo not drawn): the liver cell % of control in test [1] was 82.1% and 96.2% and 98.6%. In [1], the parasite % of control was 40.2% (inactive) and 56.3% (inactive) and 75.4% (inactive). Besides, the fold change in test [2] (setting [15]) was 1.01 (inactive); in [2] (setting [16]), 0.994. For the same molecule, the cell count in [2] (setting [17]) amounted to 1850; in test [2] (setting [18]), 1820. The values for the z-score in test [3] (setting [19]) and in [3] (setting [20]) were 1.1 (inactive) and -2.53, respectively.

As a reminder, the viability is a read-out of living cells in per cent, often relative to untreated cells. Broadly, the inhibition is the change of the read-out against control, counted positive when it falls.
